Results: ChEMBL document CHEMBL4513216, “Probing the Open Global Health Chemical Diversity Library for Multistage-Active Starting Points for Next-Generation Antimalarials” (ACS Infect Dis, 2020)
Screen size: about 69,000 compounds; about 8,600 (12%) showed an effect of 50% or more. The entries come from a sample that favours strong results as a whole.

These compounds were tested on Plasmodium berghei (assay: Screen against P. berghei liver stage (PbLuc), transformed with Luciferase, at 10uM). Details: tested at 10 uM.
Format: functional, HepG2
Work on `CN1CCN(Cc2nnc(C3CCN(S(C)(=O)=O)CC3)n2C)CC1` yielded an INHIBITION of -14.3%. With `CCOC1COC2(CCN(CC3CCOCC3)CC2)C1` (configuration not stated) the INHIBITION was 31.2%. Work on `COc1ccc(C(=O)NCCN(C)C)c(I)c1` yielded an INHIBITION of -0.217%. `CC(=O)N1CCN(CCNC(=O)NC(C)Cn2ccnc2)CC1` (configuration not stated) showed an INHIBITION of 43.5%. For `CC(C)CN1CCCC1c1ccc(C(=O)Nc2ccc3[nH]nnc3c2)s1` (configuration not stated), the INHIBITION was 51.1%. In the case of `O=C1CCCC2=Nc3nonc3NC(c3ccc(Cl)cc3Cl)C12` (configuration not stated), the INHIBITION is reported as 57.8%. `COc1ncc(C(=O)N(Cc2cnn(C)c2)C(C)C)cn1` was tested, and the INHIBITION was 22%. In the case of `CCc1nnsc1C(=O)N1CCCC1c1c(C)nn(C)c1OC` (configuration not stated), the INHIBITION is reported as -25.8%. `Cc1ccc(-c2noc(CN3CC(n4cc(C)cn4)C3)n2)cc1` was tested, and the INHIBITION was 90.9%. `NC1(c2nc(-c3cccs3)cc(=O)[nH]2)CCCC1` showed an INHIBITION of -35.8%. For `CCn1cnnc1CNC(=O)NC(c1cccs1)C1CCCC1` (configuration not stated), the INHIBITION was -9.76%. `O=C(Nc1cccnc1N1CCSCC1)c1ccc2c(c1)OCO2` gave an INHIBITION of 49.5%. With `Cc1cc(C)c(CNC(=O)NCC2Cc3ccccc3O2)c(=O)[nH]1` (configuration not stated) the INHIBITION was 73.1%. `c1ccc2oc(N3CCCC3Cn3cncn3)nc2c1` (configuration not stated) was tested, and the INHIBITION was -41.1%. `CCN1Cc2c(C(=O)NC)ncn2-c2ccccc2S1(=O)=O` showed an INHIBITION of 45.1%. With `O=C(c1ncccn1)N1C[C@@H]2COC[C@]2(c2nnc(C3CC3)o2)C1` the INHIBITION was -36.5%. Work on `O=C1CC2(CCN(CCO)C2)CN1c1cccc(F)c1` (configuration not stated) yielded an INHIBITION of -9.02%. Work on `CNC(=O)Cc1ccc(-n2ccnc2-c2ccc(C(=O)O)s2)cc1` yielded an INHIBITION of 51.2%. Work on `O=C(CCCN1CCCCC1)N1CCN(C(=O)c2nc[nH]n2)CC1` yielded an INHIBITION of -15.5%. `CCC(CC)C(=O)N1CCN(Cc2cc(-c3ccncc3)nn2C)CC1` showed an INHIBITION of -8.12%. In the case of `CSCc1ccc(CNCCN2CCOCC2)o1`, the INHIBITION is reported as 15.6%. Work on `N#Cc1cc2cc(Cl)cnc2nc1O` yielded an INHIBITION of -26.3%. With `O=C(NCC1CCCN1CCc1ccccc1)NCC1(O)CCC1` (configuration not stated) the INHIBITION was 19.2%. For `O=C(NCC1COCc2c(-c3cccnc3)nnn2C1)c1cccs1` (configuration not stated), the INHIBITION was 43.2%. In the case of `Cc1ccc(CC(=O)N(CC2CN(C)CCO2)c2nccs2)cn1` (configuration not stated), the INHIBITION is reported as 11.9%. In the case of `COc1ccccc1OC1(C(=O)O)CCN(c2ncnc(C)c2C)CC1`, the INHIBITION is reported as 55.4%. `O=C(C1CCC1)N1CCC2(CC1)CNCCO2` showed an INHIBITION of -12.4%. In the case of `Cn1cnc2c1CCN(Cc1nc(Cc3ccccc3)no1)C2`, the INHIBITION is reported as 52.7%. `O=C(Cc1ccon1)N1CCN(c2ccc(F)cc2Cl)CC1` gave an INHIBITION of 50%. For `CC(C)NC(=O)Cn1cc(-c2ccccc2)ncc1=O`, the INHIBITION was 12.9%. `N#Cc1cn(C2CC2)c(=O)n(CC(O)c2ccc(Cl)cc2)c1=O` (configuration not stated) was tested, and the INHIBITION was 9.1%. For `CN(CC1Cc2ccccc2CN1C)C(=O)CSc1ccccn1` (configuration not stated), the INHIBITION was -4.91%. With `COCCN1C(=O)C[C@@H]2[C@H]1CCN2C(=O)c1ccc[nH]1` the INHIBITION was -14.4%. Compound `Cn1nc2c(c1NC(=O)c1ccc(Cl)s1)CCC2` has an INHIBITION of -57.9%. `COCc1ccc(CNc2cnn(C(C)(C)C)c(=O)c2Cl)cc1` showed an INHIBITION of 54.7%. Compound `NC(=O)C1CCN(C(=O)NCc2ccccc2-n2cccn2)C1` (configuration not stated) has an INHIBITION of 0.914%. `CCN1CCN(C)C(=O)C12CCN(Cc1cccc(C)c1)CC2` showed an INHIBITION of 39.5%. `Cc1cc(NC(=O)N2CCN(C)CC2C)n(C)n1` (configuration not stated) was tested, and the INHIBITION was 40.5%. `Cc1nc(NC(=O)OC(C)(C)C)sc1C(N)=O` gave an INHIBITION of -0.514%. With `CCOc1ccc(C(=O)CCC(=O)N(C)Cc2nc(C)c[nH]2)cc1C` the INHIBITION was 63.4%. For `CC(C)c1nsc(N2CCS(=O)(=O)CC2)n1`, the INHIBITION was -16.3%. `NC(=O)CNC(=O)c1cc(Cn2cnc3ccccc32)[nH]n1` gave an INHIBITION of -72.5%. In the case of `Cc1ccc2nnc(C(=O)NCCCn3cccn3)nc2c1`, the INHIBITION is reported as 26.8%. `c1csc(-c2nc(CN3CCCCC3Cn3cncn3)cs2)c1` (configuration not stated) was tested, and the INHIBITION was 42%. With `O=C(CC1CC2(CCNCC2)c2ccccc21)NCC1CC1` (configuration not stated) the INHIBITION was 57.5%. For `CCc1cc(N2CCC(N3CCSCC3)CC2)n2nccc2n1`, the INHIBITION was 35%. With `O=C(c1ccc(-n2cnnn2)cc1)N1CCCC(n2ccnc2)C1` (configuration not stated) the INHIBITION was 26.4%. `CC(=O)N1CCCN(C(=O)c2cnc(OC(C)C)c(Cl)c2)CC1` showed an INHIBITION of 51.1%. `Cc1cc(N2CCC(N(C)C(=O)c3ccccc3)CC2)nc(C)n1` was tested, and the INHIBITION was 2.3%. Compound `CCO[C@H]1CN(C)C[C@@H]1NC(=O)c1cc(C)nc2ccc(C)cc12` has an INHIBITION of 28.4%. `O=C(CCc1cc2n(n1)CCNC2)NCCS(=O)(=O)N1CCCC1` gave an INHIBITION of -18.1%. `CCn1nccc1S(=O)(=O)N1CCC2(CCCN(C(C)C)C2=O)C1` (configuration not stated) was tested, and the INHIBITION was 33%. `CN(C)c1cc(C(=O)N2CCCCC2CNS(C)(=O)=O)ccn1` (configuration not stated) was tested, and the INHIBITION was -8.11%. `COCc1cccc(CNCc2c(C)nn(C)c2N2CCOCC2)c1` was tested, and the INHIBITION was 27.4%. For `Cc1cccc(CNC(=O)CC2CCN(Cc3ccccn3)CC2)n1`, the INHIBITION was 18.3%. In the case of `CNC(=O)[C@@H]1C[C@H]2CN(Cc3c(C)noc3C)C[C@H]2N1C(C)C`, the INHIBITION is reported as 83.8%. Work on `COC(=O)c1cc(NCc2cscn2)ccc1C` yielded an INHIBITION of 11.9%. Compound `O=C(N[C@@H]1CCC[C@@H](n2ccnc2)[C@@H]1O)c1ccc2c(c1)CCCC2` has an INHIBITION of 38.2%. For `Cc1cc(C(=O)NCC2(C(N)=O)CCOCC2)nn1C(C)(C)C`, the INHIBITION was 0.705%. `Cc1cc(NCCn2cccn2)n2ncnc2n1` showed an INHIBITION of -38.8%. For `Cc1nn(C)c(N(C)C)c1CNCc1cccnc1OC(C)C`, the INHIBITION was 19.6%. `CC(=O)c1cc(CN2C[C@@H]3CC[C@H]2CN(S(=O)(=O)N(C)C)C3)cs1` was tested, and the INHIBITION was 80.1%. `CC(=O)c1cccc(OCCCC(=O)N(C)CC(N)=O)c1` gave an INHIBITION of -25.1%. With `O=C(c1ccnnc1)N1CC[C@H]2[C@H]1CCN2S(=O)(=O)C1CC1` the INHIBITION was 63.1%. In the case of `Cc1nc(CCC(=O)NC2CCC2)cc(C2CCCNC2)n1` (configuration not stated), the INHIBITION is reported as 26.8%. `Cn1cc(CN2C[C@@H]3COC[C@]3(C(=O)NCc3cccs3)C2)cn1` was tested, and the INHIBITION was 28.3%. For `COCC(=O)N1CCN(c2cc(C)nc(C3CCCN3C(C)=O)c2)CC1` (configuration not stated), the INHIBITION was 32.3%. `O=C(CCN1C(=O)CCC1=O)Nc1ccc(Cl)cc1` showed an INHIBITION of 67.2%. Work on `CCc1ccc(NS(=O)(=O)C=c2[nH]c(=O)n3cccc3c2=O)cc1` yielded an INHIBITION of -101%. `O=C(NC1CC1)N1CC[C@@H](O)[C@@H]1Cc1ccccc1` showed an INHIBITION of -23.3%. Compound `CCOCC1CN(Cc2ccc3c(c2)OCO3)Cc2nccn2C1` (configuration not stated) has an INHIBITION of 29%. `CCCSc1ncccc1C(=O)NCc1ccc(S(N)(=O)=O)cc1` gave an INHIBITION of -7.29%.
